Assay outcomes as filed in PubChem.
Tcruzi prolif – T. cruzi intracellular proliferation inhibitors, primary screen, cell-based, beta-gal Tulahuen parasites, NIH3T3 host, luminescence; T. cruzi beta-gal in NIH3T3, GalScreen luminescence, 90 h; inhibition, % at 8.34 µM; actives 5.9% (n = 77,000);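 active = mean inhibition above about 93%, with at least 55% of replicates each passing it, limit read from the data, passing the limit was not always enough; inconclusive = only one of those two conditions holds; inactive = neither condition holds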
Pf Dd2 inh – P. falciparum Dd2 growth inhibitors, primary screen, SYBR Green fluorescence, single dose replicates. 72 h; hits give low values. activity change, % at 10 µM. actives 2.3% (n = 94,000). AID 1159554, 2015; in the data active = activity change below about -80%; inconclusive = no clear call, values can overlap the other calls
C diff HTS – C. difficile growth inhibitors, primary screen, HTS; growth activity, negative = inhibition, % at 16 µg/mL (by protocol); actives 0.25% (n = 86,000); Clostridium difficile clinical isolate growth, OD600, 24 h; hits give low values;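 active = mean growth activity at or below -80% and every replicate also at or below -80%; inconclusive = mean at or below -80% but some replicate above -80%; inactive = mean growth activity above -80%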;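 note: 0% = DMSO wells and -100% = levofloxacin 16 µg/mL wells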
An asterisk follows results filed as active; ? = inconclusive; . = not tested or not shown. This is a sample that favours compounds with a hit; in the whole collection about 6.7% have one here.

SMILES | Tcruzi prolif | Pf Dd2 inh | C diff HTS
O=C(C[C@H]1C[C@@H]2c3cc(NC(=O)Nc4ccccc4)ccc3O[C@@H]2[C@H](CO)O1)NCc1ccccc1 | 32 | -88* | 1
C[C@@H]1CN([C@H](C)CO)C(=O)c2cccc(NC(=O)c3ccc(-c4nccs4)cc3)c2O[C@H]1CN(C)Cc1ccc2c(c1)OCO2 | 21 | -92* | -2
O=C(c1cccnc1)N1CC2(C1)[C@@H](c1ccccc1)[C@@H](CO)N2C(=O)CC1CC1 | . | -87* | -5
CCS(=O)(=O)Nc1ccc2c(c1)C(=O)N(C)[C@@H]1CC[C@@H](CC(=O)N[C@H]3CCN(Cc4ccccc4)C3)O[C@@H]1CO2 | -17 | . | .
COc1ccccc1CNC(=O)C[C@@H]1CC[C@@H]2[C@H](COC[C@@H](O)CN2Cc2cccc(-c3ccncc3)c2)O1 | 92 | . | 6
CCCNC(=O)C[C@@H]1CC[C@H]2[C@H](COc3ccc(NC(=O)Nc4c(C)noc4C)cc3C(=O)N2C)O1 | 15 | 1 | -1
COc1ccccc1NC(=O)N1CC(=O)N2[C@@H](CO)[C@H](c3ccc(C#Cc4ccccc4)cc3)[C@@H]2C1 | . | -43 | -4
C[C@H](CO)N1C[C@H](C)[C@@H](CN(C)C(=O)Nc2ccc(C(F)(F)F)cc2)OCCCC[C@H](C)Oc2ccc(NC(=O)C3CCCCC3)cc2C1=O | 88 | -86* | 5
Cc1noc(C)c1NC(=O)N(C)C[C@H]1Oc2ccc(NC(=O)C3CC3)cc2CC(=O)N([C@@H](C)CO)C[C@H]1C | -16 | -83* | 4
CCS(=O)(=O)N1CC2(CN(Cc3ccc4c(c3)OCO4)[C@@H](CO)c3[nH]c4cc(OC)ccc4c32)C1 | . | -69 | -12
CCC(=O)N1[C@@H]2c3ccc(C4=CCCC4)c(=O)n3C[C@@H]2[C@@H](CO)[C@@H]1C(=O)NC1CCC1 | 42 | 10 | 0
O=C(c1cccnc1)N1C[C@H]2[C@@H](c3ccccc31)[C@H](CO)N2CC1CCCC1 | 4 | -4 | 0
Cc1ccc(S(=O)(=O)N(C)C[C@@H]2Oc3ccc(NC(=O)CCCCCC(=O)Nc4ccccc4N)cc3CC(=O)N([C@@H](C)CO)C[C@@H]2C)cc1 | 50 | -88* | -5
C[C@@H]1CN([C@@H](C)CO)C(=O)c2cccc(NS(=O)(=O)c3ccccc3)c2O[C@@H]1CN(C)Cc1ccc(Oc2ccccc2)cc1 | 39 | -63 | 44
COc1ccc(CN(C)C[C@@H]2OCCCC[C@H](C)Oc3ccc(NC(=O)Nc4ccc(OC)cc4)cc3C(=O)N([C@@H](C)CO)C[C@H]2C)cc1 | -2 | -61 | .
C[C@@H]1CCCCO[C@H](CN(C)Cc2ccc(C(F)(F)F)cc2)[C@H](C)CN([C@H](C)CO)C(=O)c2cc(NC(=O)Nc3ccc(C(F)(F)F)cc3)ccc2O1 | 80 | -70 | 11
COc1cccc(NC(=O)N2CC3(C2)[C@H](c2ccccc2)[C@@H](CO)N3C(C)=O)c1 | . | 14 | 3
CCS(=O)(=O)N1CCCCN2[C@H](CO)[C@H](c3ccc(-c4cccc(C#N)c4)cc3)[C@@H]2C1 | 91 | -77 | -4
COc1ccc2c3c([nH]c2c1)[C@H](CO)N(Cc1ccc(Cl)cc1)CC31CN(Cc2nccs2)C1 | . | -86* | 10
C[C@H]1CN([C@@H](C)CO)C(=O)c2cccc(NC(=O)Nc3ccccc3)c2O[C@H]1CN(C)Cc1ccc(C(=O)Nc2ccccc2N)cc1 | 74 | -73 | -1
C[C@H](CO)N1C[C@H](C)[C@H](CN(C)S(=O)(=O)c2ccc(F)cc2)Oc2c(NC(=O)CCCCCC(=O)Nc3ccccc3N)cccc2C1=O | . | -83* | -8
C/C=C/c1ccc([C@H]2[C@@H](CO)N(C(=O)Cc3cccnc3)[C@H]2CNC(C)=O)cc1 | 33 | 12 | 1
C[C@@H]1CCCCO[C@H](CN(C)S(=O)(=O)c2cccs2)[C@H](C)CN([C@H](C)CO)C(=O)c2cc(NS(=O)(=O)c3ccccc3)ccc2O1 | 89 | -83* | -12
C[C@H]1CN([C@@H](C)CO)C(=O)c2cccc(NC(=O)Nc3cccc4ccccc34)c2O[C@@H]1CN(C)C(=O)Nc1ccccc1 | 81 | -12 | -1
C[C@@H]1CN([C@H](C)CO)C(=O)c2cccc(NC(=O)Nc3ccc(C(F)(F)F)cc3)c2O[C@@H]1CN(C)C(=O)Nc1cccc2ccccc12 | 93 | -43 | -8
C[C@@H]1CN([C@H](C)CO)C(=O)Cc2cc(NC(=O)C3CCCCC3)ccc2O[C@H]1CN(C)C(=O)NC1CCCCC1 | 10 | -7 | -1
COc1cccc(-c2cnc3c(c2)C(=O)N([C@H](C)CO)C[C@@H](C)[C@@H](CN(C)C(=O)Nc2c(C)noc2C)O3)c1 | -98 | 24 | -4
